Test results: PubChem BioAssay AID1626 (SRMLSC, 2009)
Where “and” joins values, the source holds several entries; their conditions need not be identical. Equal entries are not always repeated. Hit rate of the full screen: of about 220,000 compounds, about 2,000 (0.91%) were called active. Inconclusive results (about 2%) are left out. Rule as the data show it: inconclusive = inhibition above about 80% without an active follow-up result; inactive = below that; test concentration not stated here. A selection follows. Potency and affinity values are given separately.

Assay: M. tuberculosis H37Rv growth inhibitors, H37Rv strain (AID 1626);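 also: bacteria incubated seven days before Alamar blue readout; 0% = bacteria only wells and 100% = bacteria with antibiotic wells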
Details: active compounds read high, concentration not given here

Row | Structure (SMILES) | inhibition
1 | O=[N+]([O-])c1cc(Cl)ccc1Sc1cccc2cccnc12 | 28.5% (inactive)
2 | O=[N+]([O-])c1ccc(CSc2nc3ccccc3o2)cc1 | -1.9% (inactive)
3 | O=[N+]([O-])c1ccc(Cl)cc1Sc1nc2ccccc2o1 | -9.56% (inactive)
4 | O=[N+]([O-])c1ccc(Sc2cccc3cccnc23)cc1 | 30.8% (inactive)
5 | O=C(c1ccc(Cl)c(S(=O)(=O)N2CCCC2)c1)N1CCN(c2ccc(F)cc2)CC1 | 3.62% (inactive)
6 | COc1ccc(NC(=O)CSc2nc(NS(=O)(=O)c3ccccc3)cc(=O)[nH]2)cc1 | 3.87% (inactive)
7 | CC(Sc1ccccc1)C(=O)Nc1ccccc1C(=O)N1CCOCC1 (configuration not stated) | -11.3% (inactive)
8 | CC(C)(C)c1cc(-c2ccccc2)no1 | 10.7% (inactive)
9 | COc1ccc(C(=O)Nc2ccc(N3CCN(Cc4ccccc4)CC3)cc2)cc1 | 4.64% (inactive)
10 | COc1ccccc1C(=O)Nc1ccc(N2CCN(Cc3ccccc3)CC2)cc1 | 40.9% (inactive)
11 | O=C(NNc1ccc(-c2csnn2)cc1)c1cc(Cl)cc(Cl)c1 | 27.1% (inactive)
12 | CCCCC1=CC2=C(c3ccco3)C(=O)C(C)(OC(=O)c3ccc(OC)cc3)C(=O)C2=CN1CCCOC(C)C (configuration not stated) | -5.76% (inactive)
13 | CC(=O)OC(C(=O)N1CCOCC1)c1c(F)cccc1F (configuration not stated) | -0.03% (inactive)
14 | O=C(CCCNC(=O)/C(=C/c1ccc(Br)cc1)NC(=O)c1ccccc1)OCc1ccccc1 | 1.44% (inactive)
15 | O=C(CCCNC(=O)/C(=C\c1ccc(F)cc1)NC(=O)c1ccccc1)OCc1ccccc1 | 1.82% (inactive)
16 | O=C(CNC(=O)c1ccc(-c2ccccc2)cc1)OCc1ccc(Br)cc1 | 6.21% (inactive)
17 | Cc1ccc(C(=O)N/C(=C\c2ccccc2)C(=O)OCc2ccccc2)cc1 | 12.7% (inactive)
18 | COc1ccc(-c2cn3cc(C(F)(F)F)cc(Cl)c3n2)cc1 | 65.8% (inactive)
19 | CCCc1cc(C(N)=O)c(NC(C)=O)s1 | 2.59% (inactive)
20 | O=C(c1cc(-c2ccccc2)on1)N1CCc2ccccc2C1 | -6.16% (inactive)
21 | CCOc1ccc(C2c3c(oc4cc(C)c(C)cc4c3=O)C(=O)N2CCCN2CCOCC2)cc1 (configuration not stated) | -8.64% (inactive)
22 | CCOC(=O)C1CCN(Cc2nnnn2CCc2ccccc2)CC1 | -3.91% (inactive)
23 | Nc1nc2nccc(-c3ccco3)n2n1 | -5.94% (inactive)

Row | Structure (SMILES) | inhibition
24 | CC(C)OC(=O)C(C)Nc1n[nH]c(=S)[nH]c1=O (configuration not stated) | -1.15% (inactive)
25 | COc1ccc(OC)c(-n2c(-c3ccc(S(C)(=O)=O)cc3)cc(C=O)c2C)c1 | -4.11% (inactive)
26 | CCc1nc(NCCCn2ccnc2)c2oc3ccccc3c2n1 | -11.5% (inactive)
27 | c1ccc(-c2c(-c3ccccc3)n(Cc3ccco3)c3ncnc(NCCCn4ccnc4)c23)cc1 | 25.2% (inactive)
28 | c1ccc(-c2oc3ncnc(NCCCN4CCOCC4)c3c2-c2ccccc2)cc1 | -8.09% (inactive)
29 | c1cncc(-c2nc(NCCCn3ccnc3)c3ccccc3n2)c1 | 1.38% (inactive)
30 | Cc1nc(NCCCn2ccnc2)c2oc3ccccc3c2n1 | 7.2% (inactive)
31 | Cc1nc(NCCCn2ccnc2)c2ccccc2n1 | -2.03% (inactive)
32 | CCOC(=O)c1cnn(CCOC(=O)c2cccs2)c1NC(=O)c1cccs1 | 7.28% (inactive)
33 | COC(=O)c1ccc(CSc2nnc(Nc3ccc(C)cc3)s2)o1 | -4.05% (inactive)
34 | Cc1c(Br)c([N+](=O)[O-])nn1CC(=O)c1ccccc1 | 0.16% (inactive)
35 | Cc1ccccc1CNC(=O)CCc1ccccc1 | -2.14% (inactive)
36 | CCc1ccc(Oc2ncnc(N)c2[N+](=O)[O-])cc1 | -1.27% (inactive)
37 | NC(=O)c1cc2n(n1)C(C(F)(F)F)CC(c1ccco1)N2 (configuration not stated) | -17% (inactive)
38 | Cc1ccc2nc3c(nc2c1)-c1ccccc1C3=O | -8.47% (inactive)
39 | Cc1ccc2nc(-c3ccccc3)c(-c3ccccc3)nc2c1 | 1.48% (inactive)
40 | O=C(CN1CCN(S(=O)(=O)c2ccccc2)CC1)Nc1ccc2c(c1)OCO2 | -8.01% (inactive)
41 | Nc1ncccc1OCc1cccc(C(F)(F)F)c1 | 16.6% (inactive)
42 | COc1ccc2nc(C(F)(F)Cl)c(C#N)c(N)c2c1 | -0.68% (inactive)
43 | O=C(O)c1ccc(/C=C/c2ccc3cccc(O)c3n2)cc1 | 74.2% (inactive)
44 | COc1ccc(C(=O)N/N=C/c2ccc3cccc(O)c3n2)cc1 | 64.5% (inactive)
45 | O/N=C/c1ccc2cccc(O)c2n1 | 3.62% (inactive)
46 | O=C(Cc1ccccc1)N/N=C/c1ccc2cccc(O)c2n1 | 22.8% (inactive)

Row | Structure (SMILES) | inhibition
47 | COc1cc2c(cc1NC(=O)C(C)Sc1ccc(C)cc1)oc1ccccc12 (configuration not stated) | 9.39% (inactive)
48 | CCOC(=O)CON1C(=O)C(=O)N(OCC(=O)OCC)[C@H]2CCCC[C@H]21 | 2.73% (inactive)
49 | COc1ccc(-c2[nH]ncc2CN2CCSCC2)c(OC)c1 | -1.11% (inactive)
50 | COc1ccc(-n2c(SCC(=O)Nc3ccccc3)nc3c(c2=O)SCC3)cc1 | 6.14% (inactive)
51 | CCCC(CCC)C(=O)Nc1ccncc1 | -10.4% (inactive)
52 | C=CCC(=O)OCCCCCCOc1ccc(C(=O)O)cc1 | -13.9% (inactive)
53 | CCCCCCOc1ccc(/C(N)=N/O)cc1 | 5.99% (inactive)
54 | CC1(C)Cc2c(c(=S)nc(-c3ccccc3)n2CCO)CO1 | 7.44% (inactive)
55 | O=C(O)Cc1sc(NCc2ccco2)nc1-c1ccccc1 | 8.81% (inactive)
56 | O=C(Nc1ccc(S(=O)(=O)Nc2nccs2)cc1)C1CC(=O)N(c2ccccc2)C1 (configuration not stated) | -6.74% (inactive)
57 | COc1ccc(Br)cc1/C=N/NC(=O)c1ccco1 | -2.04% (inactive)
58 | O=C(NCc1ccc(Cl)cc1)C(=O)Nc1nccs1 | 1.96% (inactive)
59 | Cc1ccc(CNC(=O)C(=O)Nc2nccs2)cc1 | 10.4% (inactive)
60 | O=C(/C=C/c1cccnc1)c1ccc(NC(=O)c2cccc(Br)c2)cc1 | 8.79% (inactive)
61 | CC(/C=C\c1cccnc1)=C/C(=O)O | 1.6% (inactive) and 0.21% (inactive)
62 | O=C(O)CCC(=O)/C=C/c1ccccc1 | -6.33% (inactive)
63 | O=C(/C=C/c1ccc(Br)cc1)NC(=O)c1ccccc1O | 5.02% (inactive)
64 | O=C(O)/C=C/c1cccnc1 | -0.59% (inactive)
65 | O=C(/C=C/c1ccccc1)NC(=O)c1ccccc1O | -10.8% (inactive)
66 | Cc1cccc(NC(=O)c2cccnc2)c1 | 1.57% (inactive)
67 | CC(/C=C\c1ccccc1)=C/C(=O)O | 2.72% (inactive)
